PubChem BioAssay (NCATS)
Records with an inconclusive call do not appear. A call without a number means that no potency is given here. Values without a mark were called inactive. Calls of active or inactive are those of the source. Unless noted, the call rests on the fitted dose curve; in most records, active means well fitted curve in the direction sought with a large enough effect; inconclusive means small, poorly fitted or top-dose-only effect, or another doubt; inactive means no such curve, though single readings can be large; an effect the other way counts as inactive or inconclusive.

Legend:
[1] = qHTS for Inhibitors of Plasmodium falciparum (DD2) proliferation (AID 504314);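 further: parasite DNA measured by SYBR Green fluorescence after red cell lysis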
Outline: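 Normalization used 0.29 uM artemisinin as full inhibition and DMSO as baseline. Parasitized erythrocytes were exposed to compounds for 72 h (37C, 5% CO2), then lysed with saponin/Triton buffer containing SYBR Green I.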

[2] = qHTS for Inhibitors of Plasmodium falciparum (GB4) proliferation (AID 504315); further: nearly all actives have a fitted effect of over 50% in size
Outline: (§1)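 Parasite growth measured as SYBR Green DNA fluorescence (ex 485, em 535 nm) after overnight lysis following 72 h culture at 37 °C, 0.3% parasitemia, 2.5% hematocrit. Values normalized against DMSO and 0.29 uM artemisinin controls, with plate-stack correction.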

[3] = qHTS for Inhibitors of Plasmodium falciparum (7G8) proliferation (AID 504316); further: series mostly up to about 6.7 µM; nearly all actives have a fitted effect of over 65% in size
Outline: as §1

[4] = qHTS for Inhibitors of Plasmodium falciparum (HB3) proliferation (AID 504318); further: nearly all actives have a fitted effect of over 60% in size
Outline: as §1

[5] = qHTS for Inhibitors of Plasmodium falciparum (CP250) proliferation (AID 504320)
Outline: as §1

[6] = target: Atrial natriuretic peptide receptor 1 (Homo sapiens) (UniProt P16066); assay: Natriuretic polypeptide receptor (hNpr1) antagonism - Pilot CMLD screen (AID 1347052; calls by dose curve;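 further: cGMP level read as GloSensor luciferase luminescence after agonist stimulation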; further: potency means the concentration at half of the fitted maximal effect)
Sequence of Atrial natriuretic peptide receptor 1 (Homo sapiens) (P16066 whole entry, looked up): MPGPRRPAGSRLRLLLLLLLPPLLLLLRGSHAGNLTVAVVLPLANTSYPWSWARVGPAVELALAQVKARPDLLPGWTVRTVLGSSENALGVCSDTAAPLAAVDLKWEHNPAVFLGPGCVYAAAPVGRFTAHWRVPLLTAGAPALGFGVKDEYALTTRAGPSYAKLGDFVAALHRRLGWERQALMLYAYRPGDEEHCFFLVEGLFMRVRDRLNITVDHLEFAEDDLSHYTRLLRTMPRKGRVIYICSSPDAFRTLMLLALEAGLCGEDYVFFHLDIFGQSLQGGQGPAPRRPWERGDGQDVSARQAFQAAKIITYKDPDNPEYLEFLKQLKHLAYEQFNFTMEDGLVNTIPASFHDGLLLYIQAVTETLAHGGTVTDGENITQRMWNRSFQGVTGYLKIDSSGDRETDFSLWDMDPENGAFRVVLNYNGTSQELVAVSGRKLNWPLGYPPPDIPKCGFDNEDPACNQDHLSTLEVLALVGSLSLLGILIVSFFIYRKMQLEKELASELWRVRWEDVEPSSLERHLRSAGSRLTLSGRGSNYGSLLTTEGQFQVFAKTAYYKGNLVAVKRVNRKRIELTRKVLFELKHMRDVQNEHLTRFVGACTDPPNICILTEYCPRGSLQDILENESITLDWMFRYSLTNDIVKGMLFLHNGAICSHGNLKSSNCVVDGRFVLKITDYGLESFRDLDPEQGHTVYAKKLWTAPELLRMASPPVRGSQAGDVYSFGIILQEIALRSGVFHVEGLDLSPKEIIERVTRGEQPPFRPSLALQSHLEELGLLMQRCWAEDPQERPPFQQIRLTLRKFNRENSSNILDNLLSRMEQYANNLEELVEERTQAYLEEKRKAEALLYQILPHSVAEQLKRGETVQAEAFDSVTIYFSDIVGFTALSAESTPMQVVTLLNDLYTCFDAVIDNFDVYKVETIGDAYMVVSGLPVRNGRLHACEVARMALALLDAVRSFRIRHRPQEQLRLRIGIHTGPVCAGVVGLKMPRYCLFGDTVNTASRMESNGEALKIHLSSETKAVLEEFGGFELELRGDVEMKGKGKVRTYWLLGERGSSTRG

| Compound | Potency [1] | Potency [2] | Potency [3] | Potency [4] | Potency [5] | Potency [6] | activity, negative = inhibition [1] |
| --- | --- | --- | --- | --- | --- | --- | --- |
| CCOC(=O)N1C2=NC(C(=O)OC)=C(C(=O)OC)[C@@H]3N(C)c4ccccc4[C@]23C[C@H]1C(=O)OC | inactive | inactive | inactive | inactive | inactive | inactive | – |
| O=C1NC[C@H](c2ccccc2)N1 | inactive | inactive | inactive | inactive | inactive | inactive | – |
| CC=COC(=O)N[C@@H](c1ccccc1)[C@]1(C(=O)OCC)CCCC1=O | inactive | inactive | inactive | inactive | inactive | inactive | – |
| C[C@@H]1C=CCCO[C@]12C(=O)N(Cc1ccc(F)cc1)c1ccccc12 | inactive | inactive | inactive | inactive | inactive | inactive | – |
| C=C(C[C@]1(C(=O)OC)C[C@]2(CC=C(C)C)C(=O)C(C(=O)CC(C)C)=C(O)[C@@](CC=C(C)C)(C1)C2=O)C(=O)OC | inactive | inactive | inactive | inactive | inactive | inactive | – |
| C=CCOC(=O)C(C(C)=O)[C@@H](NC(=O)OC)c1ccc(Cl)cc1 (stereo partly drawn) | inactive | inactive | inactive | inactive | inactive | inactive | – |
| CCCCC1=CC2=CC(=O)C(C)(O)C(=O)C2=CO1 (stereo not drawn) | inactive | inactive | inactive | inactive | inactive | inactive | – |
| CCOC(=O)OC[C@H]1O[C@H](c2cc(C)cc(C)c2)C=C[C@H]1OC(=O)OCC | inactive | inactive | inactive | inactive | inactive | inactive | – |
| COc1ccc(-c2nc3c(c4c2C[C@H](c2ccccc2)OC4)CN(C(=O)Nc2cccc(C#N)c2)CC3)c(C)c1 | – | inactive | inactive | inactive | inactive | inactive | 2.23% [at 1.12 µM] |
| C=C1CN2C(=NC(c3ccccc3)C(C(=O)OC)=C2C)O1 (stereo not drawn) | inactive | inactive | inactive | inactive | inactive | inactive | – |
| C[C@H]1C[C@@H](C)O[C@@]2(C1)C(=O)N(CC1CC1)c1ccccc12 | inactive | inactive | inactive | inactive | inactive | inactive | – |
| CCC(=O)OC1(C)C(=O)C=C2C=C(c3ccc(C#N)cc3)OC=C2C1=O (stereo not drawn) | inactive | inactive | inactive | inactive | inactive | inactive | – |
| C=CCN1c2ccccc2[C@]23C[C@@H](C(=O)OC)N(C(=O)Nc4ccccc4F)C2=NC(C(=O)OC)=C(C(=O)OC)[C@H]13 | inactive | inactive | inactive | inactive | inactive | inactive | – |
| CCN1C(=NCCc2cccnc2)NC(c2ccccc2)C(C(=O)OC)=C1C (stereo not drawn) | inactive | inactive | inactive | inactive | inactive | inactive | – |
| Cc1cccc(C)c1Nc1oc(-c2ccccc2)nc1-c1ccccc1 | inactive | inactive | inactive | inactive | inactive | inactive | – |
| COC(=O)CCC(=O)OC1(C)C(=O)C=C2C=C(C3CC3)N(Cc3ccc4c(c3)OCO4)C=C2C1=O (stereo not drawn) | – | inactive | inactive | inactive | inactive | inactive | -0.0348% [at 1.12 µM] |
| COC(=O)CC=C[C@@H](C)[C@@H](C=NOCC[C@@H]1C=C[C@H](OC(C)=O)[C@@H](COC(C)=O)O1)NS(=O)(=O)c1ccc(C)cc1 | inactive | inactive | inactive | inactive | inactive | inactive | – |
| CC(=O)OC[C@H]1O[C@H](CC=NOC[C@@H](C)[C@H](OCc2ccccc2)C(C)C)C=C[C@@H]1OC(C)=O | inactive | inactive | inactive | inactive | inactive | inactive | – |
| COC[C@H]1O[C@H](c2ccccc2)C=C[C@H]1OCC=C(C)C | inactive | inactive | inactive | inactive | inactive | inactive | – |
| COc1cccc(CC(=O)N2CCc3nc(COc4ccccc4)c4c(c3C2)CO[C@@H](C)C4)c1 | inactive | inactive | inactive | inactive | inactive | inactive | – |
| O=C(OCC(F)(F)F)[C@H](O)[C@@H](O)C(=O)OCC(F)(F)F | inactive | inactive | inactive | inactive | inactive | inactive | – |
| CCN1C(=NCc2ccc3c(c2)OCO3)NC(CCc2ccccc2)C(C(=O)OC)=C1C (stereo not drawn) | inactive | inactive | inactive | inactive | inactive | inactive | – |
| CC=COC(=O)N[C@@H](c1ccccc1)[C@]1(C(C)=O)CCCC1=O | inactive | inactive | inactive | inactive | inactive | inactive | – |
| COC1=CC2C(=O)C(C(c3ccccc3)C2C)C1(O)c1cccc(OC)c1 (stereo not drawn) | inactive | inactive | inactive | inactive | inactive | inactive | – |
| CC1(OC(=O)C2CCCC2)C(=O)C=C2C=C(c3ccsc3)N(c3cccc(C#N)c3)C=C2C1=O (stereo not drawn) | inactive | inactive | inactive | inactive | inactive | 2.66 µM (active) | – |
| COC(=O)N[C@H](C(C(=O)OC)=C(C)NCc1ccccc1)c1ccco1 | inactive | inactive | inactive | inactive | inactive | inactive | – |
| Cc1ccc([S+](=O)([O-])N[C@@H]2COC(=O)CC=C[C@H](C)COC(=O)N[C@@H](C)C(=O)CC=C[C@H]2C)cc1 | inactive | inactive | inactive | inactive | inactive | inactive | – |

| Compound | Potency [1] | Potency [2] | Potency [3] | Potency [4] | Potency [5] | Potency [6] | activity, negative = inhibition [1] |
| --- | --- | --- | --- | --- | --- | --- | --- |
| CCOC(=O)CCN1C(=O)[C@@H]2[C@H]3[C@H](O)[C@H](O)CC(=NOCC(C)C)[C@@H]3CC[C@H]2C1=O | inactive | inactive | inactive | inactive | inactive | inactive | – |
| CCOC(=O)CN1C(=O)[C@]2(OCCC=C[C@@H]2C)c2c(Br)cccc21 | inactive | inactive | inactive | inactive | inactive | inactive | – |
| C[C@@H]1C(c2ccccc2)CC(=O)C(=O)C[C@@H]1C(=O)N1CCCC1 (stereo partly drawn) | inactive | inactive | inactive | inactive | inactive | inactive | – |
| COc1cccc(CO[C@H]2C=C[C@@H](c3ccccc3)O[C@H]2CN=[N+]=[N-])c1 | inactive | inactive | inactive | inactive | inactive | inactive | – |
| CC(=O)OC[C@H]1O[C@H](CC=NO[C@@H](C)c2cc(-c3c(C)cc(C)cc3C)no2)C=C[C@@H]1OC(C)=O | inactive | inactive | inactive | inactive | inactive | inactive | – |
| C=CCOC(=O)NC(c1ccc(F)c(F)c1)S(=O)(=O)c1ccc(Cl)cc1 (stereo not drawn) | inactive | inactive | inactive | inactive | inactive | inactive | – |
| C=CCCCN1C=C(C(=O)OCC)C(c2ccccc2)NC1=O (stereo not drawn) | inactive | inactive | inactive | inactive | inactive | inactive | – |
| COC(=O)C1(C(=O)OC)Cc2conc2[C@@H]1c1ccccc1 | inactive | inactive | inactive | inactive | inactive | inactive | – |
| CCCC[C@]12Cc3c(ccc4ccccc34)[C@H](O1)c1c(cc(C)oc1=O)O2 | inactive | inactive | inactive | inactive | inactive | inactive | – |
| CCN1C(=O)N(C)C(c2ccccc2)C(C(=O)OC)=C1C (stereo not drawn) | inactive | inactive | inactive | inactive | inactive | inactive | – |
| COC(=O)[C@@H](NC(=O)O[C@@H]1C(=O)c2cc(Br)ccc2O[C@H]1c1cccc(OC)c1)C(C)C | inactive | inactive | inactive | inactive | inactive | inactive | – |
| COc1ccc(-c2nc(-c3ccccc3)oc2NC2CCCCC2)cc1 | inactive | inactive | inactive | inactive | inactive | inactive | – |
| COC(=O)C(C(C)=O)[C@@H](NC(=O)NCc1ccccc1)c1ccccc1 (stereo partly drawn) | inactive | inactive | inactive | inactive | inactive | inactive | – |
| CC1(O)C(=O)C=C2C=C(c3ccc(C#N)cc3)OC=C2C1=O (stereo not drawn) | inactive | inactive | inactive | inactive | inactive | inactive | – |
| OC[C@@H](O)[C@@H](O)CCc1ccccc1 | inactive | inactive | inactive | inactive | inactive | inactive | – |
| C#CCCCON=C1C[C@@H](O)[C@H](O)[C@H]2[C@@H]3C(=O)N(c4ccc(F)cc4F)C(=O)[C@@H]3CC[C@H]12 | inactive | inactive | inactive | inactive | inactive | inactive | – |
| CC[C@H](C)[C@@H](NC(=O)O[C@H]1C(=O)c2cc(OC)ccc2O[C@@H]1c1ccc(OC)c(Br)c1)C(=O)OC | inactive | inactive | inactive | inactive | inactive | inactive | – |
| C=C(C(C)=O)C(O)c1cccc(OC)c1 (stereo not drawn) | inactive | inactive | inactive | inactive | inactive | inactive | – |
| COCC=CC1=CC2=CC(=O)C(C)(OC(=O)c3cnc4ccccc4n3)C(=O)C2=CN1CC1CC1 (stereo not drawn) | inactive | inactive | inactive | inactive | inactive | inactive | – |
| C=C(C)C(O)C=CC=Cc1ccccc1 (stereo not drawn) | inactive | inactive | inactive | inactive | inactive | inactive | – |
| CCN1C(=O)NC(c2ccccc2)C(C(=O)OC)=C1C (stereo not drawn) | inactive | inactive | inactive | inactive | inactive | inactive | – |
| COC(=O)N[C@@H](c1ccc2ccccc2c1)C(C(C)=O)C(=O)OC (stereo partly drawn) | inactive | inactive | inactive | inactive | inactive | inactive | – |
| CCOC(=O)CN1C(=O)[C@]2(OCCC=C[C@@H]2C)c2cc(OC)ccc21 | inactive | inactive | inactive | inactive | inactive | inactive | – |
| Cc1cccc(C)c1Nc1oc(-c2ccccc2)nc1C(C)(C)C | inactive | inactive | inactive | inactive | inactive | inactive | – |
| COC(=O)C1=C(C(=O)OC)[C@@H]2N(C)c3ccc(OC)cc3[C@@]23C[C@@H](C(=O)OC)N(C(=O)c2ccco2)C3=N1 | – | inactive | inactive | inactive | inactive | inactive | -1.01% [at 1.12 µM] |
| CC(=O)OC[C@H]1O[C@H](c2ccc(C(C)=O)cc2)C=C[C@H]1OC(C)=O | inactive | inactive | inactive | inactive | inactive | inactive | – |
